“And” between values parts separate entries of the source, which are not always exact repeats. Identical values can stand only once. Results filed as inconclusive are left out. A structure can be active in one record and inactive in another. The source made the active and inactive calls. Unless noted, calls come from the whole dose curve; as a rule, active = well fitted curve in the direction sought with a large enough effect; inconclusive = small, poorly fitted or top-dose-only effect, or another doubt; inactive = no such curve, though single readings can be large; an effect the other way counts as inactive or inconclusive.
Tests used:
[1] = biological target: Guanine nucleotide-binding protein G(i) subunit alpha-1 (Homo sapiens) (UniProt P63096); test: qHTS Assay for Inhibitors of RGS12 GoLoco Motif Activity (Green Fluorophore) (AID 879);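 note: 0% = labeled peptide with Gαi1 and full inhibition = labeled peptide alone without protein; negative values mean loss of peptide binding seen as reduced polarization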
How it was run: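 A drop in FITC polarization marked displacement of the FITC-tagged RGS12 GoLoco peptide (10 nM) from Gαi1 (50 nM). Compounds were incubated 10 min at room temperature in Tris pH 7.5 buffer containing 150 mM NaCl, 0.1 mM GDP and 0.05% NP40; unlabeled peptide titration served as control.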

[2] = biological target: Cytochrome P450 2C9 (Homo sapiens) (UniProt P11712); test: qHTS Assay for Inhibitors and Substrates of Cytochrome P450 2C9 (AID 883); note: nearly all actives have a fitted effect of over 60% in size; note: potency is the fitted concentration of half-maximal effect; for activity change, negative = inhibition: % is set by controls: 0 for no effect and ±100 for the full control effect
How it was run: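 Human CYP2C9 (10nM) hydroxylated Luciferin-H (100uM, at its KM) to luciferin in 25mM KPO4. Compound was preincubated 10 min at 37C, then NADPH regeneration started a 60 min reaction at 37C. Luminescence was read after detection reagent, normalized to 57uM sulphaphenazole.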

[3] = biological target: Cytochrome P450 2D6 (Homo sapiens) (UniProt P10635); test: qHTS Assay for Inhibitors and Substrates of Cytochrome P450 2D6 (AID 891); note: nearly all actives have a fitted effect of over 60% in size; note: potency is the fitted concentration of half-maximal effect;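 for activity change, negative = inhibition: luciferin methyl ether substrate demethylated by CYP2D6 with NADPH regeneration; % is set by controls: 0 for no effect and ±100 for the full control effect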
How it was run: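 Luminescent read-out of luciferin formed by 5 nM human CYP2D6 demethylating 30 uM Luciferin-ME EGE (Km level) over 60 min at room temperature after NADPH regeneration addition. Data normalized to full inhibition by 1.43 uM quinidine.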

[4] = qHTS Assay for Identification of Small Molecule Antagonists for NFkB Signaling Pathway (AID 895; active = well fitted inhibition curve with a large enough effect in the signal ratio, with a control signal flat, not every such curve was filed as active; the % refers to the signal ratio; note: potency is the fitted concentration of half-maximal effect; for activity change, negative = inhibition: % is set by controls: 0 for no effect and ±100 for the full control effect)
How it was run: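 NFkB-bla ME-180 cervical carcinoma cells with beta-lactamase reporter under NFkB response element; compounds added, then TNF alpha at 10 pM final (EC50), 5 h at 37 C. LiveBLAzer substrate 2 h, room temperature; emission 460/530 nm at 405 nm excitation.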

[5] = qHTS Assay for Identification of Small Molecule Agonists for Thrombopoietin (TPO) Signaling Pathway (AID 917); note: potency is the fitted concentration of half-maximal effect
How it was run: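 Ba/F3 (mouse) + hTPO receptor + GpIIb-promoter luciferase; IL-3 withdrawn overnight; compound + 26 pM TPO (EC50), 24 hrs, 37 C, 5% CO2; Steadylite luminescence, 10 min RT.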

[6] = biological target: Muscarinic acetylcholine receptor M1 (Rattus norvegicus) (UniProt P08482); test: qHTS Assay for Antagonists of Acetylcholine Muscarinic M1 Receptor: Kinetic Measurement of Intracellular Calcium Response (AID 943); note: nearly all actives have a fitted effect of over 75% in size; note: potency is the fitted concentration of half-maximal effect;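 for activity change, negative = inhibition: Fluo-4 calcium signal as peak divided by basal fluorescence over 4 min; series mostly up to about 35 µM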
How it was run: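 Antagonism measured as reduction of carbachol-evoked (EC80, 100 nM final) calcium flux in rat M1-CHO cells after 10 min compound exposure. Fluo-4 signal read kinetically; ratio of maximal to basal fluorescence.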

[7] = biological target: Pyruvate kinase (Leishmania mexicana) (UniProt Q27686); test: qHTS Validation Assay for Inhibitors of Leishmania Mexicana Pyruvate Kinase (AID 945);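 note: 0% = DMSO only neutral control wells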
How it was run: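 Compounds are tested as eight-point concentration series. Reactions contain 0.2 nM LmPYK E451W, 0.5 mM PEP, 0.1 mM ADP, 7 mM MgCl2 and 50 mM KCl at pH 7.2, run 1 h at room temperature, then read by PKLight luminescence.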

[8] = biological target: Cytochrome P450 2C19 (Homo sapiens) (UniProt P33261); test: qHTS Assay for Inhibitors and Substrates of Cytochrome P450 2C19 (AID 899); note: nearly all actives have a fitted effect of over 60% in size; note: potency is the fitted concentration of half-maximal effect
How it was run: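 Human CYP2C19 (5nM) with Luciferin-H EGE at 10uM (its KM) in 50mM KPO4 was preincubated with compound for 10 min at 37C. NADPH regeneration started a 60 min 37C reaction. Luciferin was read by luminescence, normalized to 57uM ketoconazole.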

[9] = biological target: Cytochrome P450 3A4 (Homo sapiens) (UniProt P08684); test: qHTS Assay for Activators of Cytochrome P450 3A4 (AID 885); note: nearly all actives have a fitted effect of over 65% in size; note: potency is the fitted concentration of half-maximal effect
How it was run: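 CYP3A4 activity: Luciferin-PPXE O-dealkylation, 25uM substrate, 200mM KPO4, RT throughout. Read-out is luciferase luminescence; higher values reflect activation.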

[10] = biological target: Muscarinic acetylcholine receptor M1 (Rattus norvegicus) (UniProt P08482); test: qHTS Assay for Antagonists of Acetylcholine Muscarinic M1 Receptor: Measurement of IP-One Response (AID 944); note: nearly all actives have a fitted effect of over 75% in size; note: potency is the fitted concentration of half-maximal effect
How it was run: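 IP1 accumulation measured via TR-FRET between d2-IP1 and Eu-cryptate anti-IP1 antibody after carbachol (200 nM, EC80) stimulation for 30 min; rat M1-transfected CHO cells received compound 10 min before agonist.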

[11] = biological target: Cytochrome P450 3A4 (Homo sapiens) (UniProt P08684); test: qHTS Assay for Inhibitors and Substrates of Cytochrome P450 3A4 (AID 884); note: nearly all actives have a fitted effect of over 50% in size; note: potency is the fitted concentration of half-maximal effect; for activity change, negative = inhibition: series mostly up to about 57 µM; % is set by controls: 0 for no effect and ±100 for the full control effect
How it was run: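 Luminescent readout of luciferin produced by CYP3A4 (20 nM) dealkylation of Luciferin-PPXE, 25 uM (its KM). NADPH-driven reaction ran 60 min at RT after 10 min compound preincubation; data scaled to 57 uM ketoconazole as 100% inhibition.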

[12] = Confirmation and Secondary Assay for Modulators of Hemoglobin Beta Chain Splicing at IVS2 654 locus (AID 910);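 note: per-well total GFP intensity by laser scanning cytometry after 2-day treatment; % of control where 0% means no effect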
How it was run: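 HeLa cells stably carrying EGFP interrupted by mutant beta-globin IVS2-654 intron (CMV-driven) were treated with compound for 2 days at 37C; corrected splicing was scored as total peak GFP intensity per well (488 nm excitation, 500-520 nm emission).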

[13] = Confirmation and Secondary Assay for Modulators of Hemoglobin Beta Chain Splicing at IVS2 705 locus (AID 930);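 note: HeLa cells stably expressing the EGFP-705 splicing reporter; GFP fluorescence per well restored by corrected splicing of the IVS2-705 intron in EGFP; series mostly up to about 46 µM; % of control where 0% means no effect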
How it was run: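 Fluorescence gain (488 nm laser, 500-520 nm PMT) reflects restored correct splicing of a mutant IVS2-705 intron inside EGFP in stably transfected HeLa cells after 2-day compound treatment.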

[14] = qHTS Assay for Identification of Small Molecule Agonists for NFkB Signaling Pathway (AID 928; calls by dose curve); settings: NFkB beta-lactamase reporter cells, blue/green ratio
How it was run: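 Activators were sought with TNF alpha co-added at 10 pM final (its EC50) to beta-lactamase reporter cells. Cells were plated in OPTI MEM with 0.5% FBS and exposed for 5 hrs at 37 C. The FRET substrate ratio was read at 460 and 530 nm.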

[15] = qHTS Assay for Identification of Small Molecule Agonists for Hypoxia Response Element Signaling Pathway (AID 914; active = well fitted activation curve with a large enough effect in the signal ratio, with a control signal flat, not every such curve was filed as active; the % refers to the signal ratio; note: % of control where 0% means no effect); settings: ME-180 (cervical carcinoma) HRE-bla reporter, beta-lactamase ratio, CoCl2, 17 h; stronger effect = higher value
How it was run: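 A beta-lactamase reporter under hypoxia response element control in ME-180 cells served as the system. Compound titrations plus EC50 CoCl2 ran 17 h at 37 degrees Celsius; AC50 values were fitted from %Activity.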

Sequence of Cytochrome P450 3A4 (Homo sapiens) (P08684 whole entry, looked up): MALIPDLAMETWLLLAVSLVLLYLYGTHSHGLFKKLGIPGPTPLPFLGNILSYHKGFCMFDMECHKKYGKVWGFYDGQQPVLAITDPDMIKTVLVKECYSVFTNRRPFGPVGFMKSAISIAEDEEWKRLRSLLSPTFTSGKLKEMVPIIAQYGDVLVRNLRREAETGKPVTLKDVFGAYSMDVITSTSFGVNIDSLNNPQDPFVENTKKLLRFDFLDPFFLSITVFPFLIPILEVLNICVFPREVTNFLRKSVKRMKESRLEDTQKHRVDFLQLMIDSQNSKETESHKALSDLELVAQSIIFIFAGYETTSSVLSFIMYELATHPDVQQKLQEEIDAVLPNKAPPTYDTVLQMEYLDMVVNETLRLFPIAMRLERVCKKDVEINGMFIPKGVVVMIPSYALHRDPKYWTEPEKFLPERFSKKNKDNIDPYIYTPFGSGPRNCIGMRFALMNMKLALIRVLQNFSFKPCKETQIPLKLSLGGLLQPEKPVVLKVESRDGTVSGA
Sequence of Cytochrome P450 2C9 (Homo sapiens) (P11712 whole entry, looked up): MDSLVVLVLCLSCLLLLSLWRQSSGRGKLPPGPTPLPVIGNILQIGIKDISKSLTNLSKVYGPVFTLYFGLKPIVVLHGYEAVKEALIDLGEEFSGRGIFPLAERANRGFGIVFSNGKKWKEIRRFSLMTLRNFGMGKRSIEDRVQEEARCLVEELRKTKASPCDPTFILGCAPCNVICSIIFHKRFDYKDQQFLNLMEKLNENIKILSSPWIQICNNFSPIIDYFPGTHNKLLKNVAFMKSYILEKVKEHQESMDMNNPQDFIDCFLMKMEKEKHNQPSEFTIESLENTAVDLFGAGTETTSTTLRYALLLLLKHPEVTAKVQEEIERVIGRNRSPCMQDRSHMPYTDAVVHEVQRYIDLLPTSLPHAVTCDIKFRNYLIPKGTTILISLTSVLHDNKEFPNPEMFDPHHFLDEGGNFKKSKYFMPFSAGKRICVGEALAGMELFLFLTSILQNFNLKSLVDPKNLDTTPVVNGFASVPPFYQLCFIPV
Sequence of Cytochrome P450 2C19 (Homo sapiens) (P33261 whole entry, looked up): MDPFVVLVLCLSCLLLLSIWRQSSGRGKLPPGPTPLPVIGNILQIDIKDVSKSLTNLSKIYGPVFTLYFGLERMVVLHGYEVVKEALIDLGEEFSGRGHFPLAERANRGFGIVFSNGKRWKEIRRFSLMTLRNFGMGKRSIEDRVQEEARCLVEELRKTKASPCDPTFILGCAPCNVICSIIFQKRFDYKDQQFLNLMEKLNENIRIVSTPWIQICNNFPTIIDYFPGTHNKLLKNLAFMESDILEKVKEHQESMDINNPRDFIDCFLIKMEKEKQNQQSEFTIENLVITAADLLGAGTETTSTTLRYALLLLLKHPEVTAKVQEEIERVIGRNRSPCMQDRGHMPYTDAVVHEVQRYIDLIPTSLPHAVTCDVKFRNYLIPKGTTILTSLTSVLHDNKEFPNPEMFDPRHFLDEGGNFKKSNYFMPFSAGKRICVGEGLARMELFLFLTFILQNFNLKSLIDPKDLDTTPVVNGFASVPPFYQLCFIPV
Sequence of Guanine nucleotide-binding protein G(i) subunit alpha-1 (Homo sapiens) (P63096 whole entry, looked up): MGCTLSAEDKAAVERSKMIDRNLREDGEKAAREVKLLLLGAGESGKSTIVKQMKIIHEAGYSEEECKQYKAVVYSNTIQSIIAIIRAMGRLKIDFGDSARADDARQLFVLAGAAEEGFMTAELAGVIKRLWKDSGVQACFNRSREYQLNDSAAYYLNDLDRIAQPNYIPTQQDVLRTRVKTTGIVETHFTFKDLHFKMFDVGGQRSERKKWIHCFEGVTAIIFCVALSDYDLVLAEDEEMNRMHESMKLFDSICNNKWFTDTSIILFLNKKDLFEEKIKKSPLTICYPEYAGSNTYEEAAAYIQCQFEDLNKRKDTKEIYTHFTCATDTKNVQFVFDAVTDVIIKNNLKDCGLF
Sequence of Muscarinic acetylcholine receptor M1 (Rattus norvegicus) (P08482 whole entry, looked up): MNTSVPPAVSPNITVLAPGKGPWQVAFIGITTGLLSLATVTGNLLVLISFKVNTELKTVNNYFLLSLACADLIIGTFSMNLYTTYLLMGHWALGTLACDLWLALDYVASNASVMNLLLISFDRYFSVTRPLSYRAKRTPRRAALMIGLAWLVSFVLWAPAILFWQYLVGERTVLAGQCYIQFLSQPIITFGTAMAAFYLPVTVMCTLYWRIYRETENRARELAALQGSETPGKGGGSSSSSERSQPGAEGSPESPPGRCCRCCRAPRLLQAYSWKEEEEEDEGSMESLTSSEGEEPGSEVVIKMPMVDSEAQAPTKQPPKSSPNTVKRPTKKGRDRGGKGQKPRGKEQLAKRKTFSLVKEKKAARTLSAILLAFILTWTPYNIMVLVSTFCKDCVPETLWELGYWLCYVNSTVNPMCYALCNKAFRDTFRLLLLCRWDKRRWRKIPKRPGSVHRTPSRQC
Sequence of Pyruvate kinase (Leishmania mexicana) (Q27686 2-499 E452W): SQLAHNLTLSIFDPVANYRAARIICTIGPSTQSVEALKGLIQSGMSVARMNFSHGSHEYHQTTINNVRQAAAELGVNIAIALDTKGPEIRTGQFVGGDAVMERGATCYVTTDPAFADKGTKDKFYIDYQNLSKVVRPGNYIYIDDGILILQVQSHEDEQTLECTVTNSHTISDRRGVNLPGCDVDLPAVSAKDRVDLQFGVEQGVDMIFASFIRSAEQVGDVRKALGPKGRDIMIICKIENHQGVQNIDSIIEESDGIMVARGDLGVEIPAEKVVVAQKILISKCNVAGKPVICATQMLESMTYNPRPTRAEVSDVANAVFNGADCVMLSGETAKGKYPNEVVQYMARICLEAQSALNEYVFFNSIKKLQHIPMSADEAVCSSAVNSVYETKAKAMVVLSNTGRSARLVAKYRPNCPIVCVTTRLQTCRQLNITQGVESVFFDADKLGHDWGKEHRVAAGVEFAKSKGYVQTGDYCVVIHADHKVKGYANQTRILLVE
Sequence of Cytochrome P450 2D6 (Homo sapiens) (P10635 whole entry, looked up): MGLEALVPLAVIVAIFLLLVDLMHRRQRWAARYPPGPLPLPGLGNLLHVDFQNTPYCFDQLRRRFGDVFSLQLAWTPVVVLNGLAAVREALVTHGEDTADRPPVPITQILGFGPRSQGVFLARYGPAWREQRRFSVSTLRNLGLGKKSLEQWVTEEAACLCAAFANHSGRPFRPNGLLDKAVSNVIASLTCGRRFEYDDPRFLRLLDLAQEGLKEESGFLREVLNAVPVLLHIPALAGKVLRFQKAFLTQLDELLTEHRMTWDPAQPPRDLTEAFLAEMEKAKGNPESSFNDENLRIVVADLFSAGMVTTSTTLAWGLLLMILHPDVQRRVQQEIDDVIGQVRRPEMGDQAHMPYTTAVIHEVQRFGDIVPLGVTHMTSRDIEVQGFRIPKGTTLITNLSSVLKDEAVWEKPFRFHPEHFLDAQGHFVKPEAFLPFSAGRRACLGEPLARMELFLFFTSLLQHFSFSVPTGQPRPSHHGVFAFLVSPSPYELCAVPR

CCCCN1CCC(n2c(=O)[nH]c3ccccc32)CC1
active: Potency [3] 3.16 µM
inactive: outcome [1] | Potency [2] | Potency [4] | Potency [5] | Potency [6] | Potency [7]

N[C@H](CCCP(=O)(O)O)C(=O)O
inactive: outcome [1] | Potency [2] | Potency [3] | Potency [8] | Potency [5] | Potency [6]

C[C@@H](NC(=O)/C(C#N)=C/c1ccc(O)c(O)c1)c1ccccc1
inactive: outcome [1] | Potency [2] | Potency [9] | Potency [6] | Potency [10] | Potency [7]

O=C(O)c1cc([N+](=O)[O-])ccc1NCCCc1ccccc1
inactive: outcome [1] | Potency [3] | Potency [8] | Potency [6] | Potency [10]
active: Potency [2] 7.94 µM and 501 nM

NCCCCC(=O)O
inactive: outcome [1] | Potency [11] | Potency [3] | outcome [12] | Potency [5] | outcome [13] | Potency [6] | Potency [10] | Potency [7]

CN(C)c1nc2c(Br)c(Br)c(Br)c(Br)c2[nH]1
active: Potency [11] 20 µM | Potency [4] 0.501 µM | Potency [5] 1.26 µM
inactive: outcome [1] | Potency [9] | Potency [6] | Potency [10]

NCCSSCCN
inactive: outcome [1] | Potency [11] | Potency [4] | outcome [12] | outcome [13] | Potency [10]

N#C/C(=C\c1ccc(O)c(O)c1)C(=O)c1ccc(O)c(O)c1
inactive: outcome [1] | Potency [9] | Potency [4] | Potency [6]

CNCC[C@H](Oc1ccc(C(F)(F)F)cc1)c1ccccc1
inactive: outcome [1] | outcome [2] | Potency [7]

CCCN(CC1CC1)c1nc(C)nc(Nc2c(Cl)cc(Cl)cc2Cl)c1Cl
inactive and 1.58 µM (active): Potency [3]
inactive: outcome [1] | Potency [9] | Potency [5] | Potency [6] | Potency [10]

Brc1c(Br)c(Br)c2n[nH]nc2c1Br
inactive: outcome [1] | Potency [9] | Potency [6] | Potency [10] | Potency [7]
active: Potency [11] 2.51 µM

O=C(O)CC[C@@H](C(=O)O)N1C(=O)c2ccccc2C1=O
inactive: outcome [1] | Potency [11] | activity change, negative = inhibition [3] 21.6% [at 11.4 µM] | Potency [5] | Potency [10] | Potency [7]
active: Potency [6] 0.0251 µM

CC(C)(C=O)Cc1cc(C(C)(C)C)c(O)c(C(C)(C)C)c1
inactive: outcome [1] | Potency [9] | Potency [8] | Potency [5] | Potency [6]

O=c1[nH]c2ccccc2n1CCCN1CCN(C(c2ccccc2)c2ccccc2)CC1
inactive: outcome [1] | Potency [11] | Potency [5]
active: Potency [9] 15.8 µM | Potency [3] 0.794 µM | Potency [6] 5.01 µM | Potency [10] 15.8 µM

COc1cc2c(CCNC(C)=O)c[nH]c2cc1Cl
inactive and 5.01 µM (active): Potency [8]
active: Potency [14] 3.16 µM
inactive: outcome [1] | Potency [9]

O=C(c1cc(O)c(O)c([N+](=O)[O-])c1)c1ccccc1F
inactive: outcome [1] | Potency [9] | Potency [5] | Potency [6] | Potency [10]
active: Potency [2] 1.26 µM

N#C/C(=C\c1ccc(O)c(O)c1)C(=O)NCc1ccccc1
inactive: outcome [1] | Potency [2] | Potency [9] | Potency [3] | Potency [8] | Potency [6]

Oc1cc2c(cc1O)CN(C(=S)NCCc1ccc(Cl)cc1)CCC2
active: Potency [11] 3.16 µM | Potency [8] 5.01 µM and 316 nM
inactive: outcome [1] | Potency [9] | Potency [6] | Potency [10]

Cc1cc(NC(=O)Nc2ccc3c(ccn3C)c2)sn1
active: Potency [5] 1.58 µM
inactive and 3.16 µM (active): Potency [8]
inactive: outcome [1] | Potency [9] | Potency [4] | Potency [6]

NC(N)=NC(=O)c1nc(Cl)c(N2CCCCCC2)nc1N
inactive: outcome [1] | Potency [11] | Potency [4] | outcome [12] | outcome [13] | Potency [10]
active: Potency [8] 5.01 µM

O=C(Nc1cccc(C(=O)Nc2ccc(S(=O)(=O)O)c3cc(S(=O)(=O)O)cc(S(=O)(=O)O)c23)c1)Nc1cccc(C(=O)Nc2ccc(S(=O)(=O)O)c3cc(S(=O)(=O)O)cc(S(=O)(=O)O)c23)c1
inactive: outcome [1] | Potency [9] | activation [15] -24.7% | Potency [5] | Potency [6] | Potency [7]
